The source of these data is PubChem BioAssay.

The source made the active and inactive calls.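 The calls were made as follows, unless noted: active = inhibition above 20% together with a positive visual image hit; inconclusive = visual image hit but inhibition not above 20%; inactive = no visual image hit.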

As usually defined, the inhibition is the relative decrease from the control value, in per cent.

One assay in a line: inhibitors of TNFa-induced NFkB p65 translocation, primary screen, imaging, HUVEC, MLSMR starter and 10KST1 sets (AID 438).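 Also: compound added about 3h40 before a 20 min TNFalpha stimulation.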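 As to inhibition: signal is the nuclear over cytoplasmic p65 intensity ratio per well.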 To be noted: HUVEC TNFa-induced p65 nuclear translocation; cell count: measured here: nuclei count (cytotoxicity indicator), at 2.08 µM; inhibition: at 2 µM, stronger effect = higher value, 0% TNFa-plus-vehicle, 100% no-TNFa wells.
Turning to `CN(Cc1ccccc1)Cc1nc2c(c(=O)n(C)c(=O)n2C)n1Cc1ccc(Cl)cc1`, the inhibition was -7.7% (inactive) and the cell count was 346.
The like results for `C=CCOC(=O)CCC(=O)Nc1cc(OC)nc(OC)n1` were, in that order, -12.9% (inactive) and 653.
With `O=C(NCc1cccs1)c1cc2c(s1)-c1ccccc1OC2`, the inhibition is 1.6% (inactive) and the cell count is 674.
The like results for `O=C(O)CN1C(=O)C2(OCCCO2)c2ccccc21` were, in that order, -5.7% (inactive) and 542.
Consider `CS(=O)(=O)c1ccc2nc(NC(=O)c3cccs3)sc2c1`, for which the inhibition is -2.9% (inactive) and the cell count is 351.
The like results for `CSc1nc(C)cc(OCC(=O)N2CCOCC2)n1` were, in that order, -7.5% (inactive) and 262.
The like results for `CC1CN(C(=O)CSc2nnc(-c3ccncc3)n2-c2ccccc2)CC(C)O1` (stereo not given) were, in that order, 2.9% (inactive) and 447.
In the case of `CCOC(=O)c1cccc(NC(=O)c2ccco2)c1`, the cell count worked out at 690 and the inhibition is 2.9% (inactive).
The like results for `Cc1ccc(Cn2c(=N)c(C(=O)NCc3ccco3)cc3c(=O)n4ccccc4nc32)cc1` were, in that order, 491 and 1.5% (inactive).
As to `COC(=O)c1ccccc1S(=O)(=O)NC(=O)c1ccccc1`, the inhibition was -2.8% (inactive) and the cell count was found to be 368.
The like results for `N#Cc1ccc(COC(=O)Cn2nnc(-c3ccccc3)n2)cc1` were, in that order, -15.2% (inactive) and 503.
The like results for `CCOC(=O)Nc1c(O)ccc2oc(C)c(-c3ccccc3)c12` were, in that order, -6.4% (inactive) and 271.
The like results for `CCOC(=O)C1CCN(Cc2ccc(OC)c(C)c2OC)CC1` were, in that order, -1.3% (inactive) and 313.
Regarding `O=C(CSCc1cnn(-c2ccccc2)c1-n1cccc1)NCC1CCCO1` (stereo not given), the inhibition is -10% (inactive) and the cell count is 587.
The like results for `CCOc1ccc(C2CC(c3cccc(OC)c3)Nc3nc(N)nn32)cc1` (stereo not given) were, in that order, 5.4% (inactive) and 562.
The like results for `CCOc1ccc(-c2nc(C#N)c(NCc3ccc4c(c3)OCO4)o2)cc1` were, in that order, 1.8% (inactive) and 801.
The like results for `COc1cccc(-c2nnc(NC(C)=O)o2)c1` were, in that order, 0.3% (inactive) and 694.
Take `CC1(C)CC(=O)C(C#N)=C(NCCCO)C1`: the inhibition is 5% (inactive) and the cell count amounted to 471.
The like results for `COc1cccc(-c2noc(-c3cccs3)n2)c1` were, in that order, -0.7% (inactive) and 390.
Regarding `CCOC(=O)CCc1c(C)nc2cc(-c3ccc(F)cc3)[nH]n2c1=O`, the cell count amounted to 249 and the inhibition is -7.1% (inactive).
The like results for `CCOC(=O)c1c(C)[nH]c(C(=O)COC(=O)C2CC2C)c1C` (stereo not given) were, in that order, 378 and 0.3% (inactive).
The like results for `CCN(CC)S(=O)(=O)c1ccc(F)c(C(=O)NCCC(C)C)c1` were, in that order, 497 and -22% (inactive).
The like results for `CCOC(=O)c1cnn(-c2cc(C)nc3c(-c4ccccc4)c(C)nn23)c1N` were, in that order, 645 and -7.8% (inactive).
Turning to `CC(NCc1ccco1)C(=O)N1CCc2ccccc2C1` (stereo not given), the cell count amounted to 705 and the inhibition is -49% (inactive).
The like results for `COc1ccc(OC)c(-c2nnc(SCC(=O)NC3CCCCC3)o2)c1` were, in that order, 738 and 2.1% (inactive).
With `O=C1NC2(Nc3ccccc31)C(=O)Nc1ccccc12` (stereo not given), the inhibition was -4.3% (inactive) and the cell count is 361.
The like results for `CCN(CC)CCCN1C(=O)C(=O)/C(=C(/O)c2ccc3c(c2)OCO3)C1c1ccccn1` (stereo not given) were, in that order, 1.8% (inactive) and 621.
The like results for `COc1ccc(Cn2nnnc2C(c2cc3cc(C)cc(C)c3[nH]c2=O)N2CCOCC2)cc1` (stereo not given) were, in that order, -12.9% (inactive) and 762.
The like results for `COCCN(CCOC)Cc1c(C)[nH]c2ccccc2c1=O` were, in that order, 6.8% (inactive) and 398.
Turning to `CN(CCNS(=O)(=O)c1ccc2c(c1)oc(=O)n2C)Cc1ccccc1`, the cell count is 739 and the inhibition is -6.7% (inactive).
The like results for `CCOC(=O)c1c(C)[nH]c(C)c1C(=O)COc1ccc(NC(=O)c2ccco2)cc1` were, in that order, 426 and -10.7% (inactive).
The like results for `CCCCn1c(NCCC)nc2c1c(=O)[nH]c(=O)n2C` were, in that order, 383 and -6.2% (inactive).
As to `COc1cccc(C2C(C(N)=O)=C(C)Nc3nc(CCCO)nn32)c1OC` (stereo not given), the cell count is 480 and the inhibition was 5% (inactive).
The like results for `C(=N/n1c2ccccc2c2ccccc21)/c1ccco1` were, in that order, 360 and -2% (inactive).
The like results for `COC(=O)Cc1c(C)nc2nc[nH]n2c1=O` were, in that order, 648 and -6% (inactive).
The like results for `Cc1cccc(CC(=O)Nc2c3c(nn2-c2cccc(Cl)c2)CS(=O)C3)c1` (stereo not given) were, in that order, 394 and 1% (inactive).
For `Cc1ccc(CNC(=O)COC(=O)c2c(C)noc2C)cc1`, the inhibition is 6.9% (inactive) and the cell count was 581.
The like results for `CCOCCc1nnc(NC(=O)c2ccc(OC)c(OC)c2)s1` were, in that order, 9.1% (inactive) and 578.
The like results for `Cc1cccc(C2CC(c3ccccc3)Nc3nc(N)nn32)c1` (stereo not given) were, in that order, -3.4% (inactive) and 626.
The like results for `Cc1nn(C)c(C)c1NC(=O)CCSc1nc(-c2ccco2)cc(C(F)(F)F)n1` were, in that order, -2.2% (inactive) and 491.

The next assay in a line: inhibitors of mutant huntingtin aggregation, primary screen, imaging, exon1htt(103Q)mCFP cells, high-content imaging (AID 483;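 active = visual image review flags a hit and inhibition of aggregation exceeds 20%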;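 also: compound exposure lasted 3 days before fixation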;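 as to nuclei count: percent of the per-plate median nuclei count of sample wells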). To be noted: exon1htt(103Q)mCFP cell line, aggregate imaging, at 2 µM; inhibition of aggregation: stronger effect = higher value; nuclei count: measured here: cell count, toxicity.
In the case of `CN(Cc1ccccc1)Cc1nc2c(c(=O)n(C)c(=O)n2C)n1Cc1ccc(Cl)cc1`, the inhibition of aggregation is 22.2% (inactive) and the nuclei count was determined as 72.4%.
The like results for `C=CCOC(=O)CCC(=O)Nc1cc(OC)nc(OC)n1` were, in that order, -1.7% (inactive) and 109%.
The like results for `O=C(NCc1cccs1)c1cc2c(s1)-c1ccccc1OC2` were, in that order, -25.1% (inactive) and 98.2%.
The like results for `O=C(O)CN1C(=O)C2(OCCCO2)c2ccccc21` were, in that order, -4.1% (inactive) and 96.1%.
With `CS(=O)(=O)c1ccc2nc(NC(=O)c3cccs3)sc2c1`, the nuclei count is 105% and the inhibition of aggregation is 4.4% (inactive).
The like results for `CSc1nc(C)cc(OCC(=O)N2CCOCC2)n1` were, in that order, 104% and 25.5% (inactive).
The like results for `CC1CN(C(=O)CSc2nnc(-c3ccncc3)n2-c2ccccc2)CC(C)O1` (stereo not given) were, in that order, 101% and 4% (inactive).
The like results for `CCOC(=O)c1cccc(NC(=O)c2ccco2)c1` were, in that order, 100% and -3.3% (inactive).
`Cc1ccc(Cn2c(=N)c(C(=O)NCc3ccco3)cc3c(=O)n4ccccc4nc32)cc1`: the inhibition of aggregation is -19.4% (inactive) and the nuclei count stood at 95.7%.
The like results for `COC(=O)c1ccccc1S(=O)(=O)NC(=O)c1ccccc1` were, in that order, -12.4% (inactive) and 96.8%.
The like results for `N#Cc1ccc(COC(=O)Cn2nnc(-c3ccccc3)n2)cc1` were, in that order, -8.3% (inactive) and 98.8%.
The like results for `CCOC(=O)Nc1c(O)ccc2oc(C)c(-c3ccccc3)c12` were, in that order, -22% (inactive) and 104%.
Turning to `CCOC(=O)C1CCN(Cc2ccc(OC)c(C)c2OC)CC1`, the nuclei count turned out to be 107% and the inhibition of aggregation was -10.2% (inactive).
For the compound `O=C(CSCc1cnn(-c2ccccc2)c1-n1cccc1)NCC1CCCO1` (stereo not given), the inhibition of aggregation is -10.3% (inactive) and the nuclei count was 101%.
Turning to `CCOc1ccc(C2CC(c3cccc(OC)c3)Nc3nc(N)nn32)cc1` (stereo not given), the nuclei count was 100% and the inhibition of aggregation was 15.4% (inactive).
The like results for `CCOc1ccc(-c2nc(C#N)c(NCc3ccc4c(c3)OCO4)o2)cc1` were, in that order, 93.8% and -13.1% (inactive).
Consider `COc1cccc(-c2nnc(NC(C)=O)o2)c1`, for which the nuclei count was found to be 99.5% and the inhibition of aggregation is -16.5% (inactive).
The like results for `CC1(C)CC(=O)C(C#N)=C(NCCCO)C1` were, in that order, 98.2% and -2.8% (inactive).
The like results for `COc1cccc(-c2noc(-c3cccs3)n2)c1` were, in that order, 110% and 11.7% (inactive).
The like results for `CCOC(=O)CCc1c(C)nc2cc(-c3ccc(F)cc3)[nH]n2c1=O` were, in that order, 85% and 3% (inactive).
Take `CCOC(=O)c1c(C)[nH]c(C(=O)COC(=O)C2CC2C)c1C` (stereo not given): the inhibition of aggregation is -161% (inactive) and the nuclei count was 1.8%.
The like results for `CCN(CC)S(=O)(=O)c1ccc(F)c(C(=O)NCCC(C)C)c1` were, in that order, 37.4% (inactive) and 79.2%.
Take `CCOC(=O)c1cnn(-c2cc(C)nc3c(-c4ccccc4)c(C)nn23)c1N`: the nuclei count amounted to 124% and the inhibition of aggregation was 7.9% (inactive).
For the compound `CC(NCc1ccco1)C(=O)N1CCc2ccccc2C1` (stereo not given), the nuclei count stood at 105% and the inhibition of aggregation was 6.5% (inactive).
The like results for `COc1ccc(OC)c(-c2nnc(SCC(=O)NC3CCCCC3)o2)c1` were, in that order, 97.8% and 13.9% (inactive).
The like results for `O=C1NC2(Nc3ccccc31)C(=O)Nc1ccccc12` (stereo not given) were, in that order, 102% and 6.1% (inactive).
The like results for `CCN(CC)CCCN1C(=O)C(=O)/C(=C(/O)c2ccc3c(c2)OCO3)C1c1ccccn1` (stereo not given) were, in that order, 85.9% and 21.9% (inactive).
`COc1ccc(Cn2nnnc2C(c2cc3cc(C)cc(C)c3[nH]c2=O)N2CCOCC2)cc1` (stereo not given): the nuclei count was found to be 113% and the inhibition of aggregation was 33.9% (inactive).
The like results for `COCCN(CCOC)Cc1c(C)[nH]c2ccccc2c1=O` were, in that order, 93.3% and 12.7% (inactive).
The like results for `CN(CCNS(=O)(=O)c1ccc2c(c1)oc(=O)n2C)Cc1ccccc1` were, in that order, 95.2% and -7.2% (inactive).
The like results for `CCOC(=O)c1c(C)[nH]c(C)c1C(=O)COc1ccc(NC(=O)c2ccco2)cc1` were, in that order, 102% and 8.3% (inactive).
`CCCCn1c(NCCC)nc2c1c(=O)[nH]c(=O)n2C`: the nuclei count was 114% and the inhibition of aggregation was -0.7% (inactive).
The like results for `COc1cccc(C2C(C(N)=O)=C(C)Nc3nc(CCCO)nn32)c1OC` (stereo not given) were, in that order, 102% and 11.5% (inactive).
The like results for `C(=N/n1c2ccccc2c2ccccc21)/c1ccco1` were, in that order, 102% and -20.7% (inactive).
The like results for `COC(=O)Cc1c(C)nc2nc[nH]n2c1=O` were, in that order, 103% and 2.1% (inactive).
Turning to `Cc1cccc(CC(=O)Nc2c3c(nn2-c2cccc(Cl)c2)CS(=O)C3)c1` (stereo not given), the inhibition of aggregation was -17.3% (inactive) and the nuclei count worked out at 106%.
Consider `Cc1ccc(CNC(=O)COC(=O)c2c(C)noc2C)cc1`, for which the nuclei count was found to be 89.7% and the inhibition of aggregation was 23.2% (inactive).
With `CCOCCc1nnc(NC(=O)c2ccc(OC)c(OC)c2)s1`, the inhibition of aggregation is -18.6% (inactive) and the nuclei count is 97.6%.
The like results for `Cc1cccc(C2CC(c3ccccc3)Nc3nc(N)nn32)c1` (stereo not given) were, in that order, 7.7% (inactive) and 114%.
Turning to `Cc1nn(C)c(C)c1NC(=O)CCSc1nc(-c2ccco2)cc(C(F)(F)F)n1`, the inhibition of aggregation was 10.3% (inactive) and the nuclei count came to 108%.
